Experimental data published in PubChem BioAssay (NCI).
About 83,000 compounds went through this panel and 20% of them were active in at least one assay; those are over-represented in the sample as a whole.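 48-hour exposure, single concentration, 96-well plates; percent growth endpoint where 0 means no net growth. Active: below 10.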 Active and inactive are the calls of the source.

Experiments:
Experiment in all cases: NCI-60 one-dose screen, 48 h (100 = growth as untreated, 0 = no growth, -100 = all killed)
Details in all cases: 10 µM unless noted
RPMI-8226 leukemia = system: RPMI-8226 leukemia
OVCAR-8 ovarian = system: OVCAR-8 ovarian
OVCAR-5 ovarian = system: OVCAR-5 ovarian
OVCAR-4 ovarian = system: OVCAR-4 ovarian
SK-OV-3 ovarian = system: SK-OV-3 ovarian
OVCAR-3 ovarian = system: OVCAR-3 ovarian
HS 578T breast = system: HS 578T breast
NCI/ADR-RES ovarian = system: NCI/ADR-RES ovarian
T-47D breast = system: T-47D breast
IGROV1 ovarian = system: IGROV1 ovarian

Measured: growth

CC(=O)Oc1c(C)c(OC(C)=O)c2c(c1C(C)=O)OC1CC(=O)C(C(C)=O)=C(O)C21C (stereo unspecified)
inactive: RPMI-8226 leukemia 78.3% | OVCAR-8 ovarian 105% | OVCAR-5 ovarian 102% | OVCAR-4 ovarian 99% | SK-OV-3 ovarian 98.2% | OVCAR-3 ovarian 118% | HS 578T breast 109% | NCI/ADR-RES ovarian 80.7% | T-47D breast 103%

O=c1c(O)cccn1CCCNCCCN(CCCn1cccc(O)c1=O)CCCn1cccc(O)c1=O
inactive: RPMI-8226 leukemia 131% | OVCAR-8 ovarian 114% | OVCAR-5 ovarian 94.7% | OVCAR-4 ovarian 101% | SK-OV-3 ovarian 97.3% | OVCAR-3 ovarian 103% | HS 578T breast 120% | NCI/ADR-RES ovarian 101% | T-47D breast 101%

CCOC(=O)c1c2c(c(C)n1Cc1ccccc1)-c1nc(N)ncc1CC2
inactive: RPMI-8226 leukemia 80% | OVCAR-8 ovarian 104% | OVCAR-5 ovarian 78.6% | OVCAR-4 ovarian 105% | SK-OV-3 ovarian 118% | OVCAR-3 ovarian 125% | HS 578T breast 93.6% | NCI/ADR-RES ovarian 101% | T-47D breast 86.4%

CN1CCCC1c1cccnc1 (stereo unspecified)
active: OVCAR-5 ovarian -6.38% | NCI/ADR-RES ovarian -37%
inactive: RPMI-8226 leukemia 70.7% | OVCAR-8 ovarian 111% | OVCAR-4 ovarian 104% | SK-OV-3 ovarian 116% | OVCAR-3 ovarian 117% | HS 578T breast 112% | T-47D breast 110%

Cc1cc(NC(=O)Nc2cccc3ccccc23)no1
inactive: RPMI-8226 leukemia 102% | OVCAR-8 ovarian 105% | OVCAR-5 ovarian 98.9% | OVCAR-4 ovarian 103% | SK-OV-3 ovarian 103% | OVCAR-3 ovarian 113% | HS 578T breast 107% | NCI/ADR-RES ovarian 103% | T-47D breast 87.6%

O=C(Nc1ncc([N+](=O)[O-])s1)c1cccc([N+](=O)[O-])c1
inactive: OVCAR-8 ovarian 43.1% | OVCAR-5 ovarian 87.6% | OVCAR-4 ovarian 40.5% | SK-OV-3 ovarian 64.1% | OVCAR-3 ovarian 21.3% | HS 578T breast 49.2% | NCI/ADR-RES ovarian 39.9% | T-47D breast 24.7%
active: RPMI-8226 leukemia -6.2%

C[C@]12C[C@H](O)[C@H]3[C@@H](CCC4=CC(=O)CC[C@@]43C)[C@@H]1CC[C@@H]2C(=O)CO
inactive: OVCAR-8 ovarian 104% | OVCAR-5 ovarian 43.8% | OVCAR-4 ovarian 97.7% | SK-OV-3 ovarian 81.3% | OVCAR-3 ovarian 110% | HS 578T breast 108% | T-47D breast 92%
active: RPMI-8226 leukemia 0.491% | NCI/ADR-RES ovarian -34.7%

CCCCCCCCCCCCCCCCN=C(CC(=O)O)C(=O)O
inactive: RPMI-8226 leukemia 103% | OVCAR-8 ovarian 107% | OVCAR-5 ovarian 116% | OVCAR-4 ovarian 34.8% | IGROV1 ovarian 88.6% | OVCAR-3 ovarian 107% | HS 578T breast 96.9% | NCI/ADR-RES ovarian 105% | T-47D breast 102%

O=C(Nc1ccc(Nc2ccncc2)cc1)c1ccc(Nc2ccnc3ccc([N+](=O)[O-])cc23)cc1[N+](=O)[O-]
active: HS 578T breast -5.48%
inactive: RPMI-8226 leukemia 77.8% | OVCAR-8 ovarian 44.4% | OVCAR-5 ovarian 97.4% | OVCAR-4 ovarian 91.1% | OVCAR-3 ovarian 98.1% | NCI/ADR-RES ovarian 52% | T-47D breast 62.2%

O=C1c2nsnc2C(=O)c2c(F)c(F)c(F)c(F)c21
active: RPMI-8226 leukemia -1.71% | OVCAR-8 ovarian -38.6% | OVCAR-5 ovarian -73.8% | OVCAR-4 ovarian -99.5% | IGROV1 ovarian -22.9% | OVCAR-3 ovarian -90.1% | NCI/ADR-RES ovarian -17.1% | T-47D breast -38.9%

C=C(C[C@](O)(C(=O)/C=C/c1ccc(Cl)cc1)C(=O)OC)c1ccccc1
inactive: OVCAR-8 ovarian 50.2% | OVCAR-5 ovarian 105% | SK-OV-3 ovarian 95.7% | IGROV1 ovarian 81.2% | OVCAR-3 ovarian 61.7% | HS 578T breast 104% | NCI/ADR-RES ovarian 59.2% | T-47D breast 36.2%
active: RPMI-8226 leukemia -20.3%

O=C(Nc1ccc(Cl)cc1)c1cc2c(cc1O)[nH]c1ccccc12
active: RPMI-8226 leukemia -61.6% | OVCAR-8 ovarian 8.57% | OVCAR-3 ovarian 6.34% | NCI/ADR-RES ovarian 0.0543% | T-47D breast -1.88%
inactive: OVCAR-5 ovarian 59.8% | OVCAR-4 ovarian 30.6% | IGROV1 ovarian 163% | HS 578T breast 52%

NC(N)=NN=c1c(=O)c2ccccc2c1=O
inactive: RPMI-8226 leukemia 60.1% | OVCAR-8 ovarian 81.5% | OVCAR-5 ovarian 98.9% | OVCAR-4 ovarian 103% | IGROV1 ovarian 102% | OVCAR-3 ovarian 80.6% | HS 578T breast 109% | NCI/ADR-RES ovarian 91.7% | T-47D breast 116%

Cc1c(C(N)=O)sc2nc(SCC(=O)Nc3ccc(Cl)cc3)n(-c3ccccc3)c(=O)c12
inactive: RPMI-8226 leukemia 112% | OVCAR-8 ovarian 118% | OVCAR-5 ovarian 93.9% | OVCAR-4 ovarian 101% | IGROV1 ovarian 20.6% | OVCAR-3 ovarian 131% | HS 578T breast 348% | NCI/ADR-RES ovarian 97.2% | T-47D breast 91.1%

Nc1nc(SCC2(CCl)COC2)c2[nH]cnc2n1
inactive: RPMI-8226 leukemia 96.4% | OVCAR-8 ovarian 95.8% | OVCAR-5 ovarian 100% | OVCAR-4 ovarian 86.8% | IGROV1 ovarian 101% | OVCAR-3 ovarian 109% | HS 578T breast 89.4% | NCI/ADR-RES ovarian 109% | T-47D breast 100%

CCCc1cccc(CCC)c1O
inactive: RPMI-8226 leukemia 111% | OVCAR-8 ovarian 107% | OVCAR-5 ovarian 117% | SK-OV-3 ovarian 110% | IGROV1 ovarian 125% | OVCAR-3 ovarian 117% | HS 578T breast 107% | NCI/ADR-RES ovarian 103% | T-47D breast 104%

C[n+]1c2ccccc2c(NC2CCNCC2)c2[nH]c3ccccc3c21
active: RPMI-8226 leukemia -40.8% | SK-OV-3 ovarian -0.545% | IGROV1 ovarian -20.9% | OVCAR-3 ovarian -1.97% | HS 578T breast -38% | T-47D breast -9.19%
inactive: OVCAR-8 ovarian 15.2% | OVCAR-5 ovarian 36.3% | NCI/ADR-RES ovarian 96.5%

CN(C)c1ccc(/C=C\c2ccnc3ccccc23)cc1
inactive: OVCAR-8 ovarian 63.6% | OVCAR-5 ovarian 65% | OVCAR-4 ovarian 68.2% | SK-OV-3 ovarian 55.2% | HS 578T breast 84.9% | T-47D breast 65.4%
active: RPMI-8226 leukemia -18.1% | NCI/ADR-RES ovarian -35.5%

CO[C@H]1/C=C/O[C@@]2(C)Oc3c(C)c(O)c4c(O)c(c(/C=N/N5C(C)CN(Cc6ccccc6)CC5C)c(O)c4c3C2=O)NC(=O)/C(C)=C\C=C\[C@H](C)[C@H](O)[C@@H](C)[C@@H](O)[C@@H](C)[C@H](OC(C)=O)[C@@H]1C (stereo partly specified)
active: NCI/ADR-RES ovarian -20.3%
inactive: RPMI-8226 leukemia 83.5% | OVCAR-8 ovarian 75.6% | OVCAR-5 ovarian 99.1% | OVCAR-4 ovarian 89.8% | SK-OV-3 ovarian 116% | HS 578T breast 84.6% | T-47D breast 81.4%

COc1cc2c(-c3nc4cc(Cl)c(F)cc4s3)cc(=O)oc2c(C)c1OC
active: RPMI-8226 leukemia -56% | OVCAR-8 ovarian -58.8% | OVCAR-5 ovarian -65.5% | OVCAR-4 ovarian -92.9% | IGROV1 ovarian -43.6% | OVCAR-3 ovarian -98.6% | HS 578T breast -0.186% | NCI/ADR-RES ovarian -10% | T-47D breast -14.1%

Clc1cc(Cl)c(OCC#CI)cc1Cl
inactive: RPMI-8226 leukemia 15.2% | OVCAR-8 ovarian 72.1% | OVCAR-5 ovarian 101% | SK-OV-3 ovarian 102% | IGROV1 ovarian 45.3% | HS 578T breast 103% | NCI/ADR-RES ovarian 83.6%
active: OVCAR-3 ovarian -61.5% | T-47D breast 1.86%

COc1c(C)c2c(c(O)c1C/C=C(\C)CCC(=O)OCCN1CCOCC1)C(=O)OC2
inactive: RPMI-8226 leukemia 16% | OVCAR-8 ovarian 16.9% | OVCAR-5 ovarian 36.8% | SK-OV-3 ovarian 31.4% | IGROV1 ovarian 13% | OVCAR-3 ovarian 36.1% | HS 578T breast 50.4% | NCI/ADR-RES ovarian 21.5% | T-47D breast 29.3%

Nc1nc(Cl)c2[nH]cnc2n1
inactive: RPMI-8226 leukemia 107% | OVCAR-8 ovarian 109% | OVCAR-5 ovarian 93.5% | OVCAR-4 ovarian 101% | SK-OV-3 ovarian 93.2% | HS 578T breast 117% | NCI/ADR-RES ovarian 51% | T-47D breast 103%

CN(C)c1ccc2c(c1)/C(=N/O)c1ccccc1-2
inactive: RPMI-8226 leukemia 107% | OVCAR-8 ovarian 97.6% | OVCAR-5 ovarian 96.2% | OVCAR-4 ovarian 82.6% | OVCAR-3 ovarian 93.4% | HS 578T breast 36.4% | NCI/ADR-RES ovarian 41.9% | T-47D breast 85.5%

COc1cccc2c1C(=O)c1c(O)c3c(c(O)c1C2=O)C[C@@](O)(/C(C)=N/NC(=O)c1cccc([N+](=O)[O-])c1)C[C@@H]3OC1CC(N)C(O)C(C)O1 (stereo partly specified)
active: RPMI-8226 leukemia -55.6% | OVCAR-8 ovarian -6.79% | OVCAR-5 ovarian -9.12% | OVCAR-4 ovarian -17.3% | OVCAR-3 ovarian -40.7% | T-47D breast -28.9%
inactive: NCI/ADR-RES ovarian 58.3%

COc1ccc(Cn2c(NCCCN(C)C)nc(=O)n(Cc3ccc(F)cc3)c2=O)cc1
inactive: RPMI-8226 leukemia 95.7% | OVCAR-8 ovarian 98.9% | OVCAR-5 ovarian 109% | OVCAR-4 ovarian 93.1% | IGROV1 ovarian 84.7% | HS 578T breast 93.3% | NCI/ADR-RES ovarian 109% | T-47D breast 83.4%

O=C(C=C=Nc1ccccc1)C(=O)N=C=Cc1ccccc1
active: RPMI-8226 leukemia -59.5%
inactive: OVCAR-8 ovarian 60.8% | OVCAR-5 ovarian 75.5% | OVCAR-4 ovarian 50.6% | IGROV1 ovarian 51.5% | OVCAR-3 ovarian 13.5% | HS 578T breast 94.8% | NCI/ADR-RES ovarian 65.5% | T-47D breast 17.7%

Cc1cc(O)c2c(c1)C[C@H]1[C@@H]3CC[C@H]4CC(=O)CC[C@]4(C)[C@H]3CC(=O)[C@]21C
inactive: RPMI-8226 leukemia 56.6% | OVCAR-8 ovarian 97.4% | OVCAR-5 ovarian 79.7% | SK-OV-3 ovarian 114% | IGROV1 ovarian 126% | OVCAR-3 ovarian 98% | HS 578T breast 33% | NCI/ADR-RES ovarian 83.8% | T-47D breast 67.9%

COC(=O)C[C@@H]1CC=CC(=O)/C1=C(O)/C=C/c1ccccc1
active: OVCAR-5 ovarian -83.8% | OVCAR-4 ovarian -10.7% | IGROV1 ovarian -72.9% | OVCAR-3 ovarian -92.5% | T-47D breast -6.15%
inactive: RPMI-8226 leukemia 31.3% | OVCAR-8 ovarian 10.6% | HS 578T breast 12.5% | NCI/ADR-RES ovarian 17.6%

S=C(Nc1ccc(C2=NCCN2)cc1)Nc1ccc(C2=NCCN2)cc1
inactive: RPMI-8226 leukemia 94.4% | OVCAR-8 ovarian 96.2% | OVCAR-5 ovarian 97.7% | SK-OV-3 ovarian 108% | IGROV1 ovarian 108% | OVCAR-3 ovarian 110% | HS 578T breast 110% | NCI/ADR-RES ovarian 93.2% | T-47D breast 83.2%
